PubChem BioAssay (NCI)
Compounds without any hit were thinned out: in the full panel of roughly 83,000, 20% have a hit.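 48-hour exposure, single concentration, 96-well plates; percent growth endpoint where 0 means no net growth. Active: below 10.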 Unmarked numbers belong to inactive results. Active and inactive are the calls of the source.

Key:
Experiment in all cases: NCI-60 one-dose screen, 48 h (100 = growth as untreated, 0 = no growth, -100 = all killed)
Details in all cases: 10 µM unless noted
T-47D breast = system: T-47D breast
BT-549 breast = system: BT-549 breast
MDA-MB-435 melanoma = system: MDA-MB-435 melanoma
SW-620 colon = system: SW-620 colon
MCF7 breast = system: MCF7 breast
HCT-116 colon = system: HCT-116 colon
HCC-2998 colon = system: HCC-2998 colon
KM12 colon = system: KM12 colon

Row | Structure (SMILES) | growth (T-47D breast) | growth (BT-549 breast) | growth (MDA-MB-435 melanoma) | growth (SW-620 colon) | growth (MCF7 breast) | growth (HCT-116 colon) | growth (HCC-2998 colon) | growth (KM12 colon)
1 | CCC(=O)OC1=C(C)SC2=NC(c3ccc(Cl)c(Cl)c3)=CC(c3cc(OC)c(OC)c(OC)c3)N21 (stereo not drawn) | 97.5% | 103% | 103% | 109% | 94.1% | 95% | 110% | 107%
2 | CCCCCCCSc1ccc(C(=O)O)cc1 | 107% | 112% | 96% | 105% | 84.3% | 99.3% | 114% | 116%
3 | CCOC(=O)c1c(C)[nH]c(C(=O)CCC(=O)OC)c1C | 101% | 84.5% | 103% | 108% | 98% | 81% | 99.2% | 103%
4 | Cc1[nH]c(-c2nc3ccccc3[nH]2)c(C)c1C(=O)N1CCOCC1 | 99.1% | 99% | 99.7% | 96.3% | 93.3% | 101% | 97.9% | 105%
5 | O=C(c1ccccc1)c1ccc(N2C(=O)C3C4c5ccccc5C(/C=C/C(=O)c5ccccn5)(c5ccccc54)C3C2=O)cc1 (stereo not drawn) | 27% | 22.2% | 4.74% (active) | 3.76% (active) | 19% | -27.4% (active) | 25.3% | 9.88% (active)
6 | COc1cc2c(cc1OC)-c1ccc3cc4c(cc3c1N(CCN(C)C)C2)OCO4 | -12.3% (active) | -2.52% (active) | 40% | 9.79% (active) | 4.64% (active) | -85.8% (active) | 26.7% | 17.1%
7 | O=C(NC(=S)Nc1ccc(-c2nc3ccccc3[nH]2)cc1)c1ccc2ccccc2c1 | 18.5% | 4.76% (active) | 22.6% | 34.2% | 36.4% | 3.95% (active) | 66.2% | 31.3%
8 | CCCCCCCC/C=C\CCCCCCCC(=O)Oc1cccc2cccnc12 | 54.6% | 65.6% | 82.9% | 59.4% | 89.4% | 32.2% | 106% | 104%
9 | COC(=O)[C@]12CC[C@@H](C)[C@H](C)[C@@H]1C1=CC[C@@H]3[C@@]4(C)C(C=O)=C[C@@](C)(CO)C4=CC[C@@]3(C)[C@]1(C)CC2 | 20.8% | 27.7% | 39.6% | 27.9% | 18.1% | 6.65% (active) | 16.1% | 21.6%
10 | CCOC(=O)Cc1csc2nc(-c3ccccc3)nn12 | 92.9% | 127% | 113% | 98.5% | 96.5% | 98.2% | 103% | 105%
11 | O=C(/C=C/C12c3ccccc3C(c3ccccc31)C1C(=O)NC(=O)C12)c1ccc(Cl)cc1 (stereo not drawn) | 39.9% | 9.59% (active) | -19.4% (active) | -3.94% (active) | 10.6% | -27.8% (active) | -67% (active) | -36.6% (active)
12 | O=C(Nc1ccccc1Cl)OCCN1CCOCC1 | 101% | 72.2% | 107% | 104% | 105% | 73.8% | 99.6% | 102%
13 | N=C(N)c1ccc(-c2ccc(/C=C/c3ccccc3)s2)cc1 | 37.8% | 93.9% | -34.9% (active) | -67.1% (active) | -74.2% (active) | -79% (active) | -63.7% (active) | -47.1% (active)
14 | Cl.Fc1c[c-]c(-c2ccccn2)c(F)c1.[Pt].c1ccc(P(c2ccccc2)C([PH+](c2ccccc2)c2ccccc2)[PH+](c2ccccc2)c2ccccc2)cc1 | 27.7% | 26.6% | 12.9% | 14.7% | 4.74% (active) | 8.7% (active) | 24.6% | 11.4%
15 | Cc1nc(Nc2ccccn2)sc1C(=O)/C=C/c1ccc(Br)cc1 | 45.7% | 83.3% | 14.6% | 45.7% | 8.46% (active) | 72.6% | 103% | 24.2%
16 | O=C1c2ccccc2C(=O)c2cc(Cn3cc[n+](Cc4ccc5ccccc5c4)c3)ccc21 | 70.1% | 60.1% | 84.8% | 84.2% | 59.2% | 84.3% | 79.1% | 77.8%

Row | Structure (SMILES) | growth (T-47D breast) | growth (BT-549 breast) | growth (MDA-MB-435 melanoma) | growth (SW-620 colon) | growth (MCF7 breast) | growth (HCT-116 colon) | growth (HCC-2998 colon) | growth (KM12 colon)
17 | CCCCN1CCN(c2ccc3nc(-c4ccc5nc(-c6cc(OC)c(OC)c(OC)c6)[nH]c5c4)[nH]c3c2)CC1 | 66% | 80.2% | 53.5% | 60.3% | 19.9% | 41.1% | 100% | 59.3%
18 | COc1cc(-c2ccc(-c3ccc(C(=N)N)nc3)s2)cc(OC)c1OC | 66.2% | 89.8% | 37.1% | 29.2% | -1.33% (active) | 0.952% (active) | 12.1% | 49.1%
19 | CC(c1ccc(-n2cccn2)cc1)c1cnc(N2CCc3ccc(C(N)=O)cc3C2)s1 (stereo not drawn) | 2.07% (active) | 12% | 40.4% | 97.3% | 37% | 40.6% | 80.9% | 68.2%
20 | COc1cc(C2CC(=O)Nc3n[nH]c(-c4ccccc4)c32)cc(OC)c1OC (stereo not drawn) | 67.3% | 52.4% | -2.19% (active) | 44.5% | 47.1% | 45.1% | 68% | 51.5%
21 | O=C1c2ccccc2C2(c3ccc(O)cc3)c3ccccc3Oc3cccc1c32 (stereo not drawn) | 21.8% | 55.1% | -3.86% (active) | 22.7% | 23.1% | 14.1% | 34.6% | 15%
22 | COc1cc2c(cc1OC)-c1ccc3cc4c(cc3c1N(CCN1CCCC1)C2)OCO4 | -28.3% (active) | 21.8% | 56.4% | -40.1% (active) | -6.8% (active) | -84.5% (active) | 15.7% | 16.7%
23 | O=[N+]([O-])c1ccc(-c2cc3c(Nc4ccc(OCc5cccc(Cl)c5)c(Cl)c4)ncnc3s2)cc1 | 58.9% | 86.2% | 74.3% | 48.7% | 44.1% | 52% | 102% | 74%
24 | CC(=O)Nc1nccs1 | 97.7% | 112% | 106% | 92.5% | 91.2% | 101% | 102% | 96%
25 | Cn1ccnc1C(=O)/C=C/c1ccc(C(=O)Nc2ccc(S(F)(F)(F)(F)F)cc2)cc1 | 27.8% | 39.6% | 39.2% | 12.5% | 12.5% | 3.62% (active) | 5.66% (active) | 16.6%
26 | Cc1nn(-c2ccccc2)c2c1C(c1ccc([N+](=O)[O-])cc1)C(C#N)=C(N)O2 (stereo not drawn) | 98.4% | 123% | 121% | 119% | 96.7% | 95.8% | 105% | 109%
27 | C=C(C=O)C1CCC2(C(=O)O)CCC3(C)C(CCC4C5(C)CCC(O)C(C)(C)C5CCC43C)C12 (stereo not drawn) | 45% | 17.4% | 16% | -14.5% (active) | 6.07% (active) | -92.3% (active) | -85.2% (active) | -87.8% (active)
28 | Cl.Fc1c[c-]c(-c2ccccn2)c(F)c1.[Pt].c1ccc([PH+](c2ccccc2)c2ccccc2[PH+](c2ccccc2)c2ccccc2)cc1 | -80.2% (active) | -70.2% (active) | -93.5% (active) | -81.6% (active) | -79.3% (active) | -68% (active) | -76.6% (active) | -90.6% (active)
29 | N#Cc1c(NC(=O)c2cccc(C(F)(F)F)c2)sc2c1CCC(=O)C2 | -21.6% (active) | -77.1% (active) | -74.6% (active) | -66.2% (active) | 7.82% (active) | -63.7% (active) | 27.2% | -21.3% (active)
30 | CN(C)CCN1C(=O)c2cccc3c(-c4ccc(-c5nc6c7ccccc7c7ccccc7c6[nH]5)cc4)ccc(c23)C1=O | 86.7% | 104% | 114% | 86% | 36.2% | 65.1% | 104% | 75.8%
31 | CCN(CCO)CC(=O)c1cc(Cl)cc(Cl)c1Cl | 84% | 93.7% | 105% | 102% | 98.9% | 98.9% | 98.2% | 102%
